Test results: PubChem BioAssay (NCATS)
Results filed as inconclusive are left out. A call without a number means that no potency is given here. Calls of active or inactive are those of the source. Calls follow the shape of the dose curve; as a rule, active = well fitted curve in the direction sought with a large enough effect; inconclusive = small, poorly fitted or top-dose-only effect, or another doubt; inactive = no such curve, though single readings can be large; an effect the other way counts as inactive or inconclusive. Numbered stars: 1 amine (or outer) side, 2 acyl side, 3 side chain; on linkers, the order of the positions; unused ones are H or OH. Bridge positions count the residues as written; N and C are the ends. Square brackets hold non-standard residues; d marks the D form. Peptide text beside a SMILES is read from it. I, II: the chains in the order shown. Actinocin(9to1) = Cc1c2oc3c(C)ccc(C(=O)[*:1])c3nc-2c(C(=O)[*:2])c(N)c1=O; NMeV = CN[C@H](C(=O)O)C(C)C; Sar = CNCC(=O)O

Assays:
[1] = qHTS to identify inhibitors of the type 1 interferon - major histocompatibility complex class I in skeletal muscle: primary screen against the NCATS Pharmaceutical Collection (AID 1347407);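 also: luminescence of HiBiT knocked into endogenous HLA-B as interferon-induced MHC class I level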; also: potency is read from the fitted curve at half-maximal effect
Method in brief: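 Compounds […] were added to CRISPR-engineered HLA-B-HiBiT C25cl48 human myoblasts with 4.0 ng/ml IFN-beta. After 24 hrs at 37 C, cells were lysed and HiBiT luminescence measured.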

[2] = target: Protein phosphatase 1D (Homo sapiens) (UniProt O15297); assay: RapidFire Mass Spectrometry qHTS Assay for Modulators of WT P53-Induced Phosphatase 1 (WIP1) (AID 1347424);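 also: amount of dephosphorylated VEPPL-S-QETFS peptide product formed by WIP1; series mostly up to about 63 µM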
Chain of Protein phosphatase 1D (Homo sapiens) (O15297 whole entry, looked up): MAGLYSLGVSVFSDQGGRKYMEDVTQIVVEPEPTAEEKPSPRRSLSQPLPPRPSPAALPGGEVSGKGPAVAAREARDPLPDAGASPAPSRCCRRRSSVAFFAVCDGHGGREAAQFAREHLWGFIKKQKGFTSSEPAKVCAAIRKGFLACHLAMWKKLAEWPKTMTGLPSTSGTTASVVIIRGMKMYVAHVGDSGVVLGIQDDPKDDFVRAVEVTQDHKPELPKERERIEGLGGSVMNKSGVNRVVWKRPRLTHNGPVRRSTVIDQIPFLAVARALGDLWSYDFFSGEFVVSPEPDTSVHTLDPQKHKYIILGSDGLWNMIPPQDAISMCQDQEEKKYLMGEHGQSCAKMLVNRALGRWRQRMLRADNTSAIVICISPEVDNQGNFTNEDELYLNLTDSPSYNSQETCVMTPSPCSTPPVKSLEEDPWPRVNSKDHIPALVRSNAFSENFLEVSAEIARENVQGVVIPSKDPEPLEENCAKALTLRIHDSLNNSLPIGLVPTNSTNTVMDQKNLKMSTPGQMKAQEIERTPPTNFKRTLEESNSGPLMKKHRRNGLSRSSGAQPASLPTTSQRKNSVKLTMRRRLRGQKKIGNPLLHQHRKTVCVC
Method in brief: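 10 nM WIP1 + cpd, 1 h RT; + 2 uM VEPPL-pS-QETFS, 5 min RT; stop 0.5% formic acid; labelled product standard 1 uM; RapidFire MS. Buffer 50 mM Tris pH 7.5, 30 mM MgCl2, 1 mM TCEP.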

[3] = target: Protein phosphatase 1D (Homo sapiens) (UniProt O15297); assay: Rhodamine-PBP qHTS Assay for Modulators of WT P53-Induced Phosphatase 1 (WIP1) (AID 1347425)
Method in brief: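 The read-out is the change in Rhodamine-PBP fluorescence (f1 - f0, ex 525/em 598 nm) as Pi is released, read each minute for 11 min. Final reaction: 5 nM WIP1, 10 uM phosphopeptide VEPPL-pS-QETFS, 10 uM Rh-PBP, 50 mM Tris-HCl pH 7.5, 30 mM MgCl2. Compound was preincubated with enzyme for 1 hour at room temperature.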

[4] = Primary qHTS for inhibitors of La Crosse Virus (LACV) - induced cell death in SH-SY5Y cells (AID 1508616);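 also: top concentration of the series differs between compounds; higher means more rescue of cells from virus-induced death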
Method in brief: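 Readout was luminescence from ATPLite 1step added after a 6-day LACV infection (0.01 MOI) of SH-SY5Y cells that had received pin-transferred compound 24 hr after seeding.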

[5] = target: Calcium and integrin-binding protein 1 (Homo sapiens) (UniProt Q99828); assay: Primary qHTS for Identification of Calcium Integrin Binding Protein 1 (CIB1) Competitor (AID 1508620);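 also: GST tagged CIB1 binding a fluorescein labelled alphaIIb integrin peptide tracer; top concentration of the series differs between compounds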
Chain of Calcium and integrin-binding protein 1 (Homo sapiens) (Q99828 whole entry, looked up): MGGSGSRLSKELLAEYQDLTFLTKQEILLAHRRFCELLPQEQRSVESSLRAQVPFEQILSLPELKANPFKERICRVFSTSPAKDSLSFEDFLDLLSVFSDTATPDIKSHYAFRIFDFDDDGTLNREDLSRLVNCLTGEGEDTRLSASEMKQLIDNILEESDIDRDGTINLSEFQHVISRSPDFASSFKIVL
Method in brief: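 CIB1-GST (1 uM final) and compound incubated 15 min at room temperature before adding FITC-alphaIIb peptide tracer (100 nM final). Competition for binding read by fluorescence polarization (ex 480, em 540) after another 15 min at room temperature.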

Structure (SMILES)	Potency [1]	Potency [2]	outcome [3]	Potency [4]	Potency [5]
O=S1(=O)c2cccc3cccc(c23)N1CCCN1CCN(c2ccc(F)cc2)CC1	inactive	inactive	inactive	inactive	inactive
NC(=O)CC[C@@H]1NC(=O)[C@H](Cc2ccccc2)NC(=O)[C@H](Cc2ccc(O)cc2)NC(=O)CCSSC[C@@H](C(=O)N2CCC[C@H]2C(=O)N[C@@H](CCCN=C(N)N)C(=O)NCC(N)=O)NC(=O)[C@H](CC(N)=O)NC1=O	inactive	inactive	inactive	inactive	inactive
CN=C(NC#N)Nc1ccc(C2=NNC(=O)CC2C)cc1 (centres undefined)	inactive	inactive	inactive	inactive	inactive
CCCN1CCCC[C@H]1C(=O)Nc1c(C)cccc1C	inactive	inactive	inactive	inactive	inactive
COc1ccc(OC)c(C(O)CNC(=O)CN)c1 (centres undefined)	inactive	inactive	inactive	inactive	inactive
COc1cc2c(cc1OC)[C@@H]1CC(=O)[C@@H](CC(C)C)CN1CC2	inactive	inactive	inactive	inactive	inactive
CC(C)COC(=O)c1ccc(N)cc1	inactive	inactive	inactive	inactive	inactive
CC(=O)OCC(=O)NCCCOc1cccc(CN2CCCCC2)c1	inactive	inactive	inactive	inactive	inactive
Oc1cc(O)c2c(c1)O[C@H](c1ccc(O)c(O)c1)[C@H](O)C2	inactive	inactive	inactive		inactive
CN=C(NC#N)NCCSCc1csc(N=C(N)N)n1	inactive	inactive	inactive	inactive	inactive
COc1cc(/C=C/C(=O)O[C@H]2CC[C@]34C[C@]35CC[C@]3(C)[C@@H]([C@H](C)CCC=C(C)C)CC[C@@]3(C)[C@@H]5CC[C@H]4C2(C)C)ccc1O	inactive	inactive	inactive	inactive	inactive
CCN(CC)CCNC(=O)COc1ccc(Cl)cc1	inactive	inactive	inactive	inactive	inactive
CCOC(=O)n1ccn(C)c1=S	inactive	inactive	inactive		inactive
NCCC(O)(P(=O)(O)O)P(=O)(O)O	inactive	inactive	inactive		inactive
CN(C)C(=S)SC(=S)N(C)C	inactive	inactive	inactive		inactive
Nc1nc2ncc(CNc3ccc(C(=O)N[C@@H](CCC(=O)O)C(=O)O)cc3)nc2c(=O)[nH]1	inactive	inactive	inactive	inactive	inactive
CC1(C)O[C@@H]2[C@@H](CO[C@@]3(COS(N)(=O)=O)OC(C)(C)O[C@@H]23)O1	inactive	inactive	inactive	inactive	inactive
CCCSS/C(CCO)=C(\C)N(C=O)Cc1cnc(C)nc1N	inactive	inactive	inactive		inactive
Cc1c2oc3c(C)ccc(C(=O)N[C@@H]4C(=O)N[C@H](C(C)C)C(=O)N5CCC[C@H]5C(=O)N(C)CC(=O)N(C)[C@@H](C(C)C)C(=O)O[C@@H]4C)c3nc-2c(C(=O)N[C@@H]2C(=O)N[C@H](C(C)C)C(=O)N3CCC[C@H]3C(=O)N(C)CC(=O)N(C)[C@@H](C(C)C)C(=O)O[C@@H]2C)c(N)c1=O (I: T[dV]P[Sar][NMeV] / II: T[dV]P[Sar][NMeV]; ester I:1-I:C, II:1-II:C; linker I:N-II:N via Actinocin(9to1))	938 nM (active)	inactive	inactive	inactive	inactive
CC(=O)Nc1c(I)cc(I)c(C(=O)O)c1I	inactive	inactive	inactive		inactive
CN(C)CCCOc1nn(Cc2ccccc2)c2ccccc12	inactive	inactive	inactive	inactive	inactive
CCCCS(=O)(=O)N[C@@H](Cc1ccc(OCCCCC2CCNCC2)cc1)C(=O)O	inactive	inactive	inactive	inactive	inactive
CCCCOc1ccc(C(=O)CCN2CCCCC2)cc1	inactive	inactive	inactive	inactive	inactive
CCOc1ccc(NC(=O)CC(C)O)cc1 (centres undefined)	inactive	inactive	inactive	inactive	inactive
NC[C@H]1O[C@H](O[C@H]2[C@H](O)[C@@H](O[C@H]3O[C@H](CO)[C@@H](O)[C@H](N)[C@H]3O)[C@H](N)C[C@@H]2N)[C@H](N)[C@@H](O)[C@@H]1O	inactive	inactive	inactive	inactive	inactive
O=C(N/N=C/c1ccccc1O)c1ccncc1	inactive	inactive	inactive	inactive	inactive
